Compounds with a hit are over-represented: about 3.8% of the library has one in this group of screens.
ATXN2 expr inh – ATXN2 expression inhibition; HEK-293 ATXN2-luciferase reporter, luminescence, 24 h; Potency, µM (doses to about 57 µM), hits mostly inhibitors; hit rate 0.72% among 360,000; further: nearly all actives have a fitted effect of over 55% in size
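ATXN2-luciferase reporter cells (luciferase flanked by upstream and downstream ATXN2 gene portions) were treated 24 h at 37 °C with compounds at up to 57 uM. SteadyGlo luminescence gave expression; GF-AFC fluorescence gave viability.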
HepG2 tox – HepG2 cytotoxicity, counter-screen for TGF-b inhibitors; HepG2 CAGA-GFP viability, ATP luminescence, 18 h; Potency, µM (top dose mostly 46.1 µM), hits mostly cytotoxic; hit rate 0.76% among 410,000; AID 588856
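CellTiter-Glo luminescence gave cytotoxicity after 18 hours at 37 degrees C. The cells were HepG2 CAGA-GFP in 1% FBS DMEM, stimulated with 500 pg/mL TGF-beta after compound addition. %Activity was normalised to no-cell wells (complete cell-killing) and DMSO (no toxicity), and curves were fitted and classified.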
A549 viability – A549 cytotoxicity, counter-screen for Nrf2 inhibitors; A549 ARE-Fluc cells, CellTiter-Fluor viability, 18-24 h; Potency, µM (highest dose often 46 µM), actives largely listed as inhibitors; hit rate 0.16% among 390,000; AID 504648
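A549 ARE_Fluc cells in 5% FBS OPTI-MEM were exposed to compounds in concentration-response for 18-24 h at 37 deg C. Viability was read by CellTiter-Fluor fluorescence (Ex 405/Em 525) after 30 min, before the luciferase read.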
Nrf2 block – Nrf2 pathway inhibition; A549 ARE-Fluc reporter, luciferase luminescence, 18-24 h; Potency, µM (highest dose often 46 µM), actives largely listed as inhibitors; hit rate 2.1% among 360,000; AID 504444; further: nearly all actives have a fitted effect of over 60% in size
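Concentration-response testing used A549 ARE_Fluc cells at 5000 cells/well. Following an 18-24 h compound incubation, viability was read by fluorescence (Ex 405/Em 525) and luciferase output by luminescence.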
ATXN viability – viability counter-screen for ATXN expression inhibitors | S2 cells (HEK-293 line with an ATXN2-luciferase reporter) viability, CellTiter-Fluor protease fluorescence, 24 h | Potency, µM (titrated, usually from 56.7 µM), most hits filed as cytotoxic | hit rate 0.49% among 400,000; further: nearly all actives have a fitted effect of over 40% in size
TGFb inhibitor – TGF-b pathway inhibition; hit rate 1.2% among 410,000; AID 588855; HepG2 CAGA-GFP TGF-b/SMAD3 reporter, GFP fluorescence, 18 h; TGF-beta stimulated, 500 pg/mL final; Potency, µM (highest dose often 46.1 µM), actives largely listed as inhibitors; further: nearly all actives have a fitted effect of over 65% in size
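Inhibition of TGF-beta-driven CAGA-GFP reporter expression in HEPG2 cells is measured by cellular GFP fluorescence after 18 h stimulation with 500 pg/mL recombinant TGF-beta in 1% FBS medium at 37 degrees C.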
Each line names hits and unclear results; the compound was inactive in the other large screens. The call rests on the fitted dose curve; in most records, active means well fitted curve in the direction sought with a large enough effect; inconclusive means small, poorly fitted or top-dose-only effect, or another doubt; inactive means no such curve, though single readings can be large; an effect the other way counts as inactive or inconclusive.

CCC(=O)N1CCN(c2ccc(NC(=O)c3ccc([N+](=O)[O-])o3)cc2)CC1	A549 viability inconclusive, TGFb inhibitor inconclusive
CCC(=O)OCCNc1cc(Sc2nc3ccccc3s2)c2nonc2c1[N+](=O)[O-]	ATXN2 expr inh 6.31µM, HepG2 tox 12.6µM, A549 viability inconclusive, ATXN viability 8.91µM, TGFb inhibitor 7.94µM (no result: Nrf2 block)
O=C(c1ccco1)n1nc(-c2ccccc2)nc1NCc1ccccc1Cl	none
Cc1ccc(C)c(-n2nnnc2SCC(=O)NCCC2=CCCCC2)c1	Nrf2 block 18µM (no result: A549 viability)
COc1ccc2nc(NC(=O)c3nc(S(=O)(=O)Cc4ccccc4F)ncc3Cl)sc2c1	A549 viability inconclusive, TGFb inhibitor inconclusive (no result: ATXN2 expr inh, ATXN viability)
CCC(C)Nc1nc(N)c([N+](=O)[O-])c(Nc2ccccc2OC)n1 (centres undefined)	A549 viability inconclusive, Nrf2 block 14.6µM, ATXN viability inconclusive
COc1ccc(CCC(=O)Nc2ccc(OC)c(S(=O)(=O)N3CCCCC3)c2)cc1	A549 viability inconclusive, Nrf2 block 16µM (no result: ATXN2 expr inh)
O=[N+]([O-])c1cccc(S(=O)(=O)Nc2ccc(Cc3ccncc3)cc2)c1	Nrf2 block 16µM (no result: ATXN2 expr inh)
Cc1c(Br)c([N+](=O)[O-])nn1CC(=O)Nc1ccc(Cc2ccncc2)cc1	ATXN2 expr inh inconclusive, A549 viability inconclusive, Nrf2 block 18.4µM
CC(CNC(=O)Cn1ccc2cc(S(=O)(=O)N3CCCCCC3)ccc21)c1ccccc1 (centres undefined)	Nrf2 block 21µM, ATXN viability inconclusive
Cc1cccc(NS(=O)(=O)c2cccc(C(=O)NCCCN3CCOCC3)c2)c1	none
COc1cccc(/C=N/Nc2ncnc3scc(-c4ccccc4)c23)c1O	ATXN2 expr inh 1.1µM, Nrf2 block inconclusive, TGFb inhibitor inconclusive
COc1ccc(C#Cc2cccc(-c3nc(C(=O)NCc4ccc(Oc5ccccc5)cc4)cc4c3[C@@H](CCO)N(S(=O)C(C)(C)C)C4)c2)cc1OC (some centres undefined)	ATXN2 expr inh inconclusive, HepG2 tox 15.8µM, ATXN viability 31.6µM, TGFb inhibitor inconclusive (no result: A549 viability, Nrf2 block)
Clc1cccc2c1CCN(Cc1nc(-c3cnccn3)no1)C2	none (no result: ATXN viability)
CC(N)c1csc(NC(=O)c2cc(C(C)(C)C)nn2Cc2ccccc2)n1 (centres undefined)	ATXN2 expr inh inconclusive, TGFb inhibitor 22µM (no result: A549 viability, Nrf2 block)
O=C(NC(=S)NN1CCCCC1c1cccnc1)c1ccc(Cl)cc1Cl (centres undefined)	none
Cc1c(CN(C)C)c2c(n1C)C(=O)c1ccc(Br)cc1-2	ATXN2 expr inh inconclusive, Nrf2 block inconclusive
N#CCOC(=O)C1CCN(S(=O)(=O)c2ccc3c(c2)OCCO3)CC1	TGFb inhibitor inconclusive
COc1cccc(C2CC(c3cccs3)=NN2C(=O)CSc2nc3c(cnn3-c3ccc(F)cc3)c(=O)[nH]2)c1OC (centres undefined)	Nrf2 block inconclusive
Cc1ccc2[nH]c(=O)c(C3C(C#N)=C(N)Oc4c3ccc3cccnc43)cc2c1 (centres undefined)	ATXN2 expr inh inconclusive, Nrf2 block inconclusive, TGFb inhibitor 10µM (no result: ATXN viability)
Cc1nn2c(=O)cc(COC(=O)c3ccc(NC(=O)COc4ccc(Cl)cc4)cc3)nc2s1	TGFb inhibitor inconclusive (no result: ATXN2 expr inh, Nrf2 block, ATXN viability)
Cc1ccc(S(=O)(=O)Cn2nnnc2CN2CCCC3(CCCCC3)C2)cc1	Nrf2 block inconclusive, TGFb inhibitor inconclusive
COc1ccc(-c2nc(-c3ccccc3)c(-c3ccc(F)cc3)[nH]2)c(OC)c1C	ATXN2 expr inh inconclusive, ATXN viability inconclusive, TGFb inhibitor inconclusive
Cc1nc(SCC(=O)Nc2ccc(F)cc2)c(C#N)c(C)c1CC(=O)c1ccc(Br)cc1	ATXN2 expr inh inconclusive, A549 viability 12µM, Nrf2 block 13µM, ATXN viability inconclusive, TGFb inhibitor inconclusive
CN1CCN(c2ccc(C(CC(N)=O)NC(=O)Cc3ccc(Br)cc3)cc2[N+](=O)[O-])CC1 (centres undefined)	HepG2 tox 0.316µM
CNC(=O)COC(=O)c1ccccc1C(=O)c1ccc(Cl)c([N+](=O)[O-])c1	ATXN viability 10µM (no result: ATXN2 expr inh)
CCN(CC)c1ccc(/C=N/NC(=O)CCC(=O)NCc2ccccc2)c(O)c1	ATXN2 expr inh 3.55µM
O=C(CN(c1cccc(Cl)c1)S(=O)(=O)c1ccc(Cl)cc1)NCc1ccccn1	A549 viability inconclusive, Nrf2 block 21µM, ATXN viability inconclusive
COc1ccc(OC)c(C(=O)Nc2c(O)ccc3ccccc23)c1	none
Cc1ccc(-c2nnc(N3CCCCCC3)c3ccccc23)cc1	A549 viability inconclusive, Nrf2 block 23.1µM
Cc1ccc(C)c(NS(=O)(=O)c2cc3c(cc2Cl)NC(=O)CO3)c1	A549 viability inconclusive, Nrf2 block 23µM
Cn1cnc(=N)c2[nH]cnc21	none (no result: HepG2 tox, A549 viability, Nrf2 block, ATXN viability, TGFb inhibitor)
COc1ccccc1C(=O)O/N=C(\N)c1ccccn1	ATXN2 expr inh inconclusive, Nrf2 block inconclusive, TGFb inhibitor inconclusive
Cc1ccc(NC(C)C(=O)N/N=C/c2ccc([N+](=O)[O-])s2)cc1 (centres undefined)	A549 viability inconclusive, Nrf2 block inconclusive, TGFb inhibitor inconclusive
Cc1cccc(-n2c(SCC(=O)Nc3ccc(C)c(C)c3)nc3n[nH]c(C)c3c2=N)c1	TGFb inhibitor inconclusive (no result: ATXN2 expr inh, Nrf2 block, ATXN viability)
COc1cccc(NC(=O)N2CCCC2)c1	none (no result: ATXN2 expr inh)
CN(CCC1CCCCO1)C(=O)CCc1nnc(C2CCCCC2)o1 (centres undefined)	none (no result: ATXN2 expr inh)
Cc1cccc(C)c1NC(=O)COC(=O)c1cccc2c1C(=O)c1ccccc1C2=O	Nrf2 block 18.4µM
O=C(c1ccc2ccccc2c1)C1CCCN(S(=O)(=O)c2cccnc2)C1 (centres undefined)	Nrf2 block 20.6µM
O=C(NCc1cccnc1)c1ccc(COc2ccc(Cl)cc2)cc1	Nrf2 block 23µM (no result: ATXN2 expr inh)
O=C(Nc1ccc(S(=O)(=O)N2CCCC2)cc1)c1ccc(Cl)nc1	Nrf2 block inconclusive
COc1ccc(CNC(=O)CCc2cn(Cc3cc(C)ccc3C)c3ccccc23)cc1OC	Nrf2 block 23µM, TGFb inhibitor inconclusive (no result: ATXN2 expr inh, ATXN viability)
CC(CC(=O)NC1CCCCC1)S(=O)(=O)c1ccc2c(c1)NC(=O)CO2 (centres undefined)	none
CC[N+](CC)(CC)c1ccc(/C=C/c2ccnc3ccccc23)cc1	TGFb inhibitor 2.51µM (no result: ATXN2 expr inh, A549 viability, Nrf2 block, ATXN viability)
COCCCNC(=O)c1ccc(Cn2c(=O)c3ccccc3n(CC(N)=O)c2=O)cc1	none

From PubChem
